Results on 36 compounds are retold here after PubChem BioAssay (NCATS).

Inconclusive results are not listed. A call without a number means that no potency is given here. Calls of active or inactive are those of the source. Calls follow the shape of the dose curve; as a rule, active = well fitted curve in the direction sought with a large enough effect; inconclusive = small, poorly fitted or top-dose-only effect, or another doubt; inactive = no such curve, though single readings can be large; an effect the other way counts as inactive or inconclusive.
Also: nearly all actives have a fitted effect of over 70% in size.
Potency is read from the fitted curve at half-maximal effect.

Chain of Luciferin 4-monooxygenase (Photinus pyralis) (P08659 whole entry, looked up): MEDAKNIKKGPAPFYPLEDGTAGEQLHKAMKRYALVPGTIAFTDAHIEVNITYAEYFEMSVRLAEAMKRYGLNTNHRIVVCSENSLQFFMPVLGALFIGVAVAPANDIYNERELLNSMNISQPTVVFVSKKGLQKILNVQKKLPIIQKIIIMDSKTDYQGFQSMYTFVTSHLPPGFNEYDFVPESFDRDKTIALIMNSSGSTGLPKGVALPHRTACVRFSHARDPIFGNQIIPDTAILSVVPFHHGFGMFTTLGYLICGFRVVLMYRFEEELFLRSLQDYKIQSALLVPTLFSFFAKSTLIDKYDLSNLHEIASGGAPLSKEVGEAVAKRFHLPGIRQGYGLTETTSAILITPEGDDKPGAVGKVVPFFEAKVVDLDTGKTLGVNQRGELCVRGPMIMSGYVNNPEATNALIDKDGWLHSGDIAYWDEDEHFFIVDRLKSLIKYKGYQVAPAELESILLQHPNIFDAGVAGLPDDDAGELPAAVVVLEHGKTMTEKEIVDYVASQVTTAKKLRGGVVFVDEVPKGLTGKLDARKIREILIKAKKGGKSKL

The target of the first test is Luciferin 4-monooxygenase (Photinus pyralis) (UniProt P08659). As to the kind of experiment: Biochemical firefly luciferase enzyme assay for NPC (AID 624030). The following applies: purified P. pyralis luciferase, luminescence, 5 min; series mostly up to 58.6 µM. The procedure, abridged:
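Purified P. pyralis luciferase at 10 nM in 50 mM Tris Acetate (final), luminescence read within 5 minutes of enzyme addition to compounds. Activity normalised to PTC124 versus DMSO; concentration-response curves classed by r2, magnitude and activity.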
For the compound `CC1CCc2c(N3CCC(O)CC3)c(F)cc3c(=O)c(C(=O)O)cn1c23` (configuration not stated), the Potency entry was “inactive”.
For the compound `Cc1cc(C)cc(OCC2CNC(=O)O2)c1` (configuration not stated), the Potency entry was “inactive”.
The same measure, in the same setting: the same measure for `CC(=O)Oc1ccc(C)cc1`: “inactive”; for `CC(C)(C)NC[C@H](O)COc1cccc2c1CCCC2=O`: “inactive”.
`CC[N+](C)(CC)CCOC(=O)C(O)(c1ccccc1)C1CCCCC1` (configuration not stated): the Potency result was “inactive”.
Still for that read-out and setting: the same measure for `CCCCCCCCNC(C)C(O)c1ccc(SC(C)C)cc1` (configuration not stated): “inactive”; for `O=C(O)CCC(=O)Nc1ccc(S(=O)(=O)Nc2nccs2)cc1`: “inactive”; for `Cc1cc(NS(=O)(=O)c2ccc(N)cc2)nc(C)n1`: “inactive”.
Take `NS(=O)(=O)c1ccc(Cl)c(S(N)(=O)=O)c1`: the Potency result is “inactive”.
Same read-out and setting: for `Nc1ccc(C(=O)NCC(=O)O)cc1` the value was “inactive”.
Still for that read-out and setting: for `O=C(Nc1cccc(C2=NCCN2)c1)Nc1cccc(C2=NCCN2)c1` the value was “inactive”; for `Cc1cccc(C)c1NC(=O)c1ccccc1C(=O)O`, “inactive”.
The same measure, in the same setting: the same measure for `CCCCNC(=O)NS(=O)(=O)c1ccc(N)cc1`: “inactive”.
Turning to `COP(=O)(OC)OC(c1ccc(Cl)cc1)P(=O)(OC)OC` (configuration not stated), the Potency result was “inactive”.
Consider `Cc1ccc(S(=O)(=O)NC(=O)NC2CCCC2)cc1`, for which the Potency entry is “inactive”.
Still for that read-out and setting: the same measure for `CCN1/C(=C/C=C/c2sc3ccccc3[n+]2CC)Sc2ccccc21`: 12.8 µM (active); for `CCCc1ncc(C[n+]2ccccc2C)c(N)n1`: “inactive”; for `CC(=O)Nc1ccc(S(=O)(=O)Nc2ccc([N+](=O)[O-])cc2)cc1`: “inactive”.
Same read-out and setting: for `COc1cc(C)nc(-n2nc(C)cc2OC)n1` the value was “inactive”.
`CN(C)CCOC(c1ccc(Cl)cc1)c1ccccn1` (configuration not stated): the Potency entry is “inactive”.
Take `CCN(CC)CCNC(=O)COc1ccc(OC)cc1`: the Potency result was “inactive”.
The same measure, in the same setting: for `CC(=O)O[C@H]1C[C@@H]2CC[C@@H]3[C@H](CC[C@@]4(C)[C@H]3C[C@H]([N+]3(C)CCCCC3)[C@@H]4OC(C)=O)[C@@]2(C)C[C@@H]1N1CCCCC1` the value was “inactive”; for `OC1C(O)C(O)C(O)C(O)C1O` (configuration not stated), “inactive”; for `COc1ccc(CCN(C)CCCN2CCc3cc(OC)c(OC)cc3CC2=O)cc1OC`, “inactive”.
In the case of `CC(=O)NC(=O)c1ccccc1O`, the Potency entry was “inactive”.
As to `Cc1cccc(C)c1NC(=O)CN1CCCCCC1`, the Potency result is “inactive”.
Still for that read-out and setting: for `N#CCC(=O)NN` the value was “inactive”; for `CC(=O)Nc1ccc(OCC(O)CNC(C)C)cc1` (configuration not stated), “inactive”; for `CCc1ccc(C(=O)C(C)CN2CCCCC2)cc1` (configuration not stated), “inactive”.
Still for that read-out and setting: for `NC1CCN(c2nc3c(cc2F)c(=O)c(C(=O)O)cn3-c2ccc(F)cc2F)C1` (configuration not stated) the value was “inactive”; for `NS(=O)(=O)c1cc(C(=O)O)cc(N2CCCC2)c1Oc1ccccc1`, “inactive”.
Take `CC(C)Cc1ccc(CC(=O)O)cc1`: the Potency entry was “inactive”.
The same measure, in the same setting: for `N=C(N)N1CCc2ccccc2C1` the value was “inactive”; for `O=C(O)CCNC(=O)c1ccccc1`, “inactive”; for `c1ccc(-c2nc[nH]c2-c2ccccc2)cc1`, “inactive”.
On the same count and under the same terms, for `COC(=O)C(c1ccccc1Cl)N1CCc2sccc2C1` (configuration not stated) the value was “inactive”.

Tested on in the next test: not listed separately
As to the kind of experiment: S16 Schwann cell viability assay (CellTiter-Glo assay) (AID 624031). Particulars: S16 rat Schwann cells viability, 24 h; series mostly up to 57.5 µM. Summed up:
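Native S16 rat Schwann cells in DMEM/10% FBS without phenol red were incubated overnight, then exposed to compounds for 24 h at 37 °C/5% CO2. Viability was read as ATP luminescence (CellTiter-Glo), normalized to no-cell wells and DMSO (0%).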
As to `CC1CCc2c(N3CCC(O)CC3)c(F)cc3c(=O)c(C(=O)O)cn1c23` (configuration not stated), the Potency entry is “inactive”.
The same measure, in the same setting: for `Cc1cc(C)cc(OCC2CNC(=O)O2)c1` (configuration not stated) the value was “inactive”; for `CC(=O)Oc1ccc(C)cc1`, “inactive”.
Take `CC(C)(C)NC[C@H](O)COc1cccc2c1CCCC2=O`: the Potency entry was “inactive”.
The same measure, in the same setting: the same measure for `CC[N+](C)(CC)CCOC(=O)C(O)(c1ccccc1)C1CCCCC1` (configuration not stated): “inactive”.
The same measure, in the same setting: for `CCCCCCCCNC(C)C(O)c1ccc(SC(C)C)cc1` (configuration not stated) the value was 14.4 µM (active); for `O=C(O)CCC(=O)Nc1ccc(S(=O)(=O)Nc2nccs2)cc1`, “inactive”.
Same read-out and setting: the same measure for `Cc1cc(NS(=O)(=O)c2ccc(N)cc2)nc(C)n1`: “inactive”.
Take `NS(=O)(=O)c1ccc(Cl)c(S(N)(=O)=O)c1`: the Potency entry is “inactive”.
Consider `Nc1ccc(C(=O)NCC(=O)O)cc1`, for which the Potency result was “inactive”.
Same read-out and setting: the same measure for `O=C(Nc1cccc(C2=NCCN2)c1)Nc1cccc(C2=NCCN2)c1`: “inactive”; for `Cc1cccc(C)c1NC(=O)c1ccccc1C(=O)O`: “inactive”.
Still for that read-out and setting: the same measure for `CCCCNC(=O)NS(=O)(=O)c1ccc(N)cc1`: “inactive”; for `COP(=O)(OC)OC(c1ccc(Cl)cc1)P(=O)(OC)OC` (configuration not stated): “inactive”.
Consider `Cc1ccc(S(=O)(=O)NC(=O)NC2CCCC2)cc1`, for which the Potency result is “inactive”.
Still for that read-out and setting: for `CCN1/C(=C/C=C/c2sc3ccccc3[n+]2CC)Sc2ccccc21` the value was 4.05 µM (active); for `CCCc1ncc(C[n+]2ccccc2C)c(N)n1`, “inactive”.
On the same count and under the same terms, the same measure for `CC(=O)Nc1ccc(S(=O)(=O)Nc2ccc([N+](=O)[O-])cc2)cc1`: “inactive”.
The same measure, in the same setting: the same measure for `COc1cc(C)nc(-n2nc(C)cc2OC)n1`: “inactive”; for `CN(C)CCOC(c1ccc(Cl)cc1)c1ccccn1` (configuration not stated): “inactive”.
As to `CCN(CC)CCNC(=O)COc1ccc(OC)cc1`, the Potency result was “inactive”.
Take `CC(=O)O[C@H]1C[C@@H]2CC[C@@H]3[C@H](CC[C@@]4(C)[C@H]3C[C@H]([N+]3(C)CCCCC3)[C@@H]4OC(C)=O)[C@@]2(C)C[C@@H]1N1CCCCC1`: the Potency result is “inactive”.
As to `OC1C(O)C(O)C(O)C(O)C1O` (configuration not stated), the Potency entry was “inactive”.
Same read-out and setting: the same measure for `COc1ccc(CCN(C)CCCN2CCc3cc(OC)c(OC)cc3CC2=O)cc1OC`: “inactive”.
Same read-out and setting: the same measure for `CC(=O)NC(=O)c1ccccc1O`: “inactive”; for `Cc1cccc(C)c1NC(=O)CN1CCCCCC1`: “inactive”.
Still for that read-out and setting: the same measure for `N#CCC(=O)NN`: “inactive”; for `CC(=O)Nc1ccc(OCC(O)CNC(C)C)cc1` (configuration not stated): “inactive”.
On to `CCc1ccc(C(=O)C(C)CN2CCCCC2)cc1` (configuration not stated), for which the Potency entry was “inactive”.
The same measure, in the same setting: the same measure for `NC1CCN(c2nc3c(cc2F)c(=O)c(C(=O)O)cn3-c2ccc(F)cc2F)C1` (configuration not stated): “inactive”.
On the same count and under the same terms, for `NS(=O)(=O)c1cc(C(=O)O)cc(N2CCCC2)c1Oc1ccccc1` the value was “inactive”; for `CC(C)Cc1ccc(CC(=O)O)cc1`, “inactive”; for `N=C(N)N1CCc2ccccc2C1`, “inactive”.
Same read-out and setting: for `O=C(O)CCNC(=O)c1ccccc1` the value was “inactive”; for `c1ccc(-c2nc[nH]c2-c2ccccc2)cc1`, “inactive”.
In the case of `COC(=O)C(c1ccccc1Cl)N1CCc2sccc2C1` (configuration not stated), the Potency entry was “inactive”.
